# Data reported in PubChem BioAssay AID588473 (Sanford-Burnham Center for Chemical Genomics, 2011).
# The campaign covered roughly 350,000 compounds. About 1,600 (0.46%) were called active. Shown is part of a subset that was picked to be rich in actives. Unmarked numbers belong to inactive results.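 Rule for the calls: active = activation of at least 50%, plus an integration ratio under a set limit after plate pattern correction; inactive = the rest.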
# Tested on: CRF-binding protein / CRF receptor 2 complex (human)
# Experiment: activators of CRF-R2 with CRF-BP – cell-based, HEK293, calcium dye fluorescence, uHTS, primary screen (AID 588473);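 note: plate controls were neutral control wells without compound for no effect and CRF at EC100 for full effect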
# Conditions: calcium dye fluorescence (FLIPR), at 13.2 µM, active compounds read high
row,Structure (SMILES),activation
1,Cn1c(O)c(C=NCCCC(=O)O)c(=O)n(C)c1=O,3.61%
2,O=C(c1cc(S(=O)(=O)N2CCOCC2)ccc1F)N1CCC2(CC1)OCCO2,2.62%
3,COc1cccc(N2C(=O)NC(=O)/C(=C\c3ccc([N+](=O)[O-])s3)C2=O)c1,4.02%
4,COc1ccc(C2NCc3ccc4c(c3-n3cccc32)OCO4)cc1OC (stereo not given),-1.07%
5,COC(=O)N(c1ccc(OC)cc1)P1(=S)OCCC(C)O1 (stereo not given),-2.1%
6,COc1ccc(N2C(=O)/C(=C/c3ccco3)C(=O)NC2=S)cc1,4.87%
7,COC(=O)C1=C(c2ccc(C(C)=O)cc2)C[C@@H]2CC[C@H]1N2C(=O)NCCNC(C)=O,-2% [percent of saturating CRF peptide response]
8,CCCCC(=O)N/N=C/c1c(O)n(CCC2=CCCCC2)c(=O)[nH]c1=O,0.08%
9,CCCCC(=O)N/N=C/c1c(O)n(CC)c(=S)n(CC)c1=O,89% (active)
10,Cc1nc2ccccn2c1P(=S)(N1CCCCC1)N1CCCCC1,63.2% (active)
11,CCOP(=S)(OCC)C(O)CCCCCn1c(=O)c(F)cn(C2CCCO2)c1=O (stereo not given),-3.57%
12,c1ccc(C(CN2CCCCC2)c2ccccc2)cc1,-0.78% [percent of saturating CRF peptide response]
13,CN1CCN(Cc2ccc(OC(F)(F)F)cc2)CC1,-0.02%
14,CCCCCn1c(=O)c(C(=O)NCc2ccccc2)c(O)c2ccccc21,4.58%
15,COc1cccc(N2C(=O)NC(=O)/C(=C\c3cn(C)c4ccccc34)C2=O)c1,113% (active)
